Measurements as given in the supplement of paper PMC3724861.
Only a selection was taken, and hits are over-represented in it overall. No count for the full screen is at hand.

test system: T1, Caupolican (Caup) homeodomain DNA-binding domain; test: PBM E-score (8-mer, recovered from the published 9-mer minima) (E-score (dimensionless, -0.5 to 0.5)); Drosophila protein; higher = stronger relative binding preference, active = 0.31 or more
T1 sequence: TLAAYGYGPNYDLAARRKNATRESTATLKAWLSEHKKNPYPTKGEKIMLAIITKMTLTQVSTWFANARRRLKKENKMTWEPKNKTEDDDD
Method: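 Protein binding microarray (PBM): in vitro transcribed/translated Caupolican (Caup) homeodomain DNA-binding domain (residues 214-303) applied at 100 nM to a universal 8-mer PBM array (Agilent AMADID 015681). The 8-mer enrichment score (E-score, range -0.5 to 0.5) was computed, and each 9-mer score is the minimum E-score of its two constituent 8-mers. The E-score is the same for a 9-mer and its reverse complement; 0.31 is the stated binding threshold.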

PBM E-score, inactive:
GCCATGCA -0.0297, CGTGTCGA 0.281, GGTATTGA 0.058, GGGGTAAC -0.00369, CAAGAACA 0.187, ACGTGTGC 0.0653, CAACATAC 0.302, AGTACAGC 0.167, ACTGTACA 0.257, TCAGTGAA -0.0554, CGTTTTAC 0.0444, ACACAGCT 0.109, GAAGAACA 0.3, CAACATCC 0.238, CGCGTAGC -0.153, GTATCACA 0.198, AACCAACT 0.143, CACTAATG 0.0246, AGTACAGA 0.138, ATTGGGAG -0.0672, ACAAGCAG 0.229, GTGTGTTA 0.275, CACATGTG 0.18, GAGATAGC -0.0575, CTTTGCGA -0.0806, AACATAAA 0.286, ATAGTACC 0.134, ATTACACC 0.259, AATCCGGC -0.121, ATATACTG 0.156, ACCCGCAG -0.142, CACATGCC 0.0641, CCAAGTAA 0.0669, CATTAACA 0.234, CCCTTGTC 0.177, ATTATACA 0.254, AGCATGAT 0.197, AGGCTTTC -0.088, AACCCGCA -0.135, CTTACACA 0.201, CCTGTCTA 0.0989, CTGCGTGA -0.0361, ATTGTGTA 0.283, AAGGTCAA 0.00315, CCCCTGAG -0.149, ACAAGTTC 0.233, AATGTCAC 0.303, ACAGGCGC -0.0681, GTCGATAA 0.0563, CAGAACAC 0.215, AAGATTGC -0.00712, CACCTACA 0.17, ATTAACAG 0.146, CGGGCTTC -0.289, AGATTGGC -0.0959, AGATGTTC 0.286, ATGAATCG 0.0391, TAGGTTAA 0.0795, CTGTACAC 0.284, GGAGTTAC 0.0415, ACACTCTA 0.0891, GAAAAAGA -0.0311, GGTAGACA 0.117, ACGGCTTG -0.133, AACATAGA 0.232, CTAGACAA 0.0936, AAACATCT 0.215, TAACTATA 0.18, GAGTGTAC 0.121, AACTAACT -0.00416, AACGAATG 0.00089, GGTCAACA 0.159, CCTACCGA -0.0361, AGACGTGG -0.0599, AACACGAG 0.266, GACATTTA 0.177, CCTGTACG 0.0896, GCTGTTAA 0.0966, AGCTGTAA 0.166, GGGATATA -0.0036, CTGCCGTC -0.128, CACAAGCA 0.15, CAGCTAGG -0.046, CCTGGCAA -0.121, AAACATTG 0.183, CACTCTTC 0.0141, CAATGTCA 0.293, ATGTCAGG 0.209, AAACATCA 0.279, CCATATCA 0.0253, CTTACATC 0.296, CAGTTCAA -0.0476, AGCCCAGC -0.172, ACCAGGGC -0.112, ACGGTGGC -0.158, ACGTAGCT 0.0358, AGGATGAA -0.102, TATAACAA 0.306, GCATGAGA -0.0059, AATTACAC 0.299, AAGTGAGA -0.0758, ACCATAAT 0.119, CATTTACA 0.239, GAAACTGC -0.184, CCGATGCG -0.173, TACAGAAA 0.17, ATGGTGTC 0.142, GTGTACGA 0.226, CTCTAAAG -0.0918, GCGGTACA 0.173, CATGGGGG -0.157, AACAAGCG 0.237, AGCACGCC -0.187, GAAGTGAC 0.0523, AATGTTTA 0.213, ACCTAGAA 0.08, ATAATGCC 0.0429, CCCTGTCG -0.0227, ATGACAGG 0.117, GCACATAA 0.0651, CGCCCCCA -0.285, AGATACGC -0.121, GTTTGTCA 0.187, CATACATA 0.286, AGAACAAA 0.191, GCGTTACA 0.198, ATAGGCGA -0.0622, GCATGCAC 0.0682, CACATCTA 0.208, ACCCCTCG -0.218, CTACATCA 0.253, CACTAATA 0.118, AGCACTAA -0.00029, CTTTGACA 0.223, CTAGGGCC -0.235, AAGCCGGG -0.179, AGACCCCT -0.143, ACAAGGAA 0.247, CGCGATCC -0.0878, CCTGTCAA 0.172, CTATGTGC 0.0747, TACAAAGA 0.239, AGCATGAC 0.0874, AGTGTACC 0.207, AACGGGTA 0.0722, AAAGCTCG -0.0924, AACATTGA 0.243, ACTTCGAT 0.0903, TCCATGGA 0.0552, AACCCCCG -0.284, GGTGATAA 0.0536, CAGTGTAA 0.218, AATCGGTG 0.0507, CATGAAGG 0.0126, CCCGTCGG -0.289, AGTCATTG 0.121, CTTGGGTA -0.0204, CACTGATG 0.107, ACGCGCTC -0.0722, CTAATAAG 0.0971, ATGGGAAG -0.07, AAGGAATT -0.0309, ATATGGTC 0.105, CCCACTAG -0.195, ACCAGCTG -0.0781, GCATGATA 0.159, GAATTATA 0.109, GCACACAC 0.0659, CATGGATA 0.157, ACTCGGGA -0.117, GTCATGCA 0.111, AGTAAACA 0.235, GTAGTTCA 0.136, ATAAACAG 0.147, AGTACAAC 0.275, AGATGTAT 0.29, ACTAGAGC -0.0268, ACCTGGAC -0.0342, GTAGCAAC 0.128, CTGTTGTC 0.256, CCAAGATA 0.106, GGGCTGAC -0.108, ACTCCGAG -0.0336, AGTTGTAA 0.279, GAAGTCAA -0.0438, CATAGGTA 0.0694, ACTTGTTG 0.29, CCCTGTAA 0.161, ACAGATAT 0.159, CACATGAC 0.242

PBM E-score, active:
GCCTTGTA 0.321, ACGTACAC 0.333, ACTACATG 0.428, TTACATAA 0.339, TAATGACA 0.331, TCGTGTCA 0.328, CGTGTACC 0.35, ATAACAAC 0.346, AAATACAA 0.327, TACGAACA 0.31, ATCTTGTA 0.375, CTACATGC 0.369, ACTTACAT 0.339, AACATGGG 0.351, ATACAAGA 0.322, AGGAACAT 0.339, CATGTCAC 0.446, AACCATGT 0.347, GACAACAC 0.352, GCATGTTA 0.397, GTACAAGA 0.418, ACATGATC 0.357, ACAACACG 0.387, ACAACAAG 0.362, GACTTGTA 0.38, AACATGGT 0.37, ATGTATAA 0.344, AATGAACA 0.317, AAGTACAA 0.327, GACATGTA 0.477, CATGTAAG 0.395, TATGTCAA ≥ 0.359, AACTACAA 0.342, ATGTCGCA 0.331, ATGTTGAC 0.322, CCGTGTTC ≥ 0.382, TACAAGCA ≥ 0.384, GACGTGTA 0.344, AACATGTT 0.45, ACAACATG 0.441, AACATGCA 0.392, CATGTAAC 0.431, CAACATGA 0.344, ATGTAAAT 0.352, ATGTTAGA 0.329, AACAAGAC 0.335, ACAAGTAC 0.35, AACATGGA 0.325, ATACAACA 0.373, ACATATAT 0.343
